According to PubChem BioAssay (NCI):
Compounds without any hit were thinned out: in the full panel of roughly 79,000, 15% have a hit. A number with no mark means an inactive call. Cut-off read from the data, not from the text of the source: active = growth inhibition above about 70%; inactive = the rest.

experiment: NCI Yeast Anticancer Drug Screen. Data for the rad50 strain (AID 155);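 note: 0% = growth of vehicle-only cultures of the same strain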; conditions: S. cerevisiae rad50 strain growth inhibition; at 50.0 µM; active compounds read high
Method in brief: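 DNA repair mutant yeast, compound exposure, growth read-out; inhibition is taken relative to vehicle.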

| SMILES | growth inhibition [%] |
| --- | --- |
| CC(=O)Nc1cc(OC(C)=O)nc2c1CCC2 | 14.2 |
| COc1ccc(/C=C2/SC(=Nc3ccccc3)N(NC(=O)Cc3ccccc3)C2=O)c(OC)c1 | -17.9 |
| CCOc1c(OC)ccc(/C(C)=N\O)c1OCC | -2.2 |
| CCCCCCCSSCCCCCCC | -9.85 |
| CCc1occc(=O)c1O | 16.6 |
| CC(=O)Nc1ccc(NC(=O)Nc2cccc(Cl)c2C)cc1 | 2.75 |
| C=C(C)CN(Cc1ccccc1)C1CCCCCCC1 | -7.55 |
| Nc1ccc(N)c2cc(S(=O)(=O)O)ccc12 | 3.85 |
| O=C(O)c1c(Br)c(Br)c(Br)c(Br)c1C(=O)Nc1cc([N+](=O)[O-])ccc1O | 14.2 |
| CC(=O)c1ccc2c(c1)-c1ccccc1C(=O)C2=O | -24.6 |
| Cc1nc2c(c(-c3ccc(Cl)cc3)n1)Cc1c(ccc3ccccc13)O2 | -15.4 |
| CC(=O)Nc1ccc2c(c1)Cc1cc(NC(C)=O)c(Cl)cc1-2 | 3.15 |
| C=CC(C)(CCC=C(C)C)OC(C)=O (centres undefined) | 27.6 |
| C[n+]1cccc(/C=C/c2ccc3cccc(O)c3n2)c1 | 4 |
| CC1CCC(CCBr)CC1 (centres undefined) | 5.8 |
| COc1ccc(COc2ccc([N+](=O)[O-])cc2)cc1 | -12.2 |
| CN(C)/C=C(/N=C(C#N)C#N)C1OCCO1 | 4.1 |
| CCCCCCOC(=O)/C=C1/OC(=O)c2ccccc21 | -12.2 |
| CC1C=CC(C)c2c(-c3ccccc3)oc(-c3ccccc3)c21 (centres undefined) | 17 |
